Measured values from PubChem BioAssay.
The source made the active and inactive calls. No stated cut-off is given here; in the data, active means parasite load remaining mostly below about 12% (no sharp cut-off); inactive means mostly above about 10%.

Assay: liver-stage malaria parasite growth inhibition, primary screen, cell-based, HepG2, luciferase luminescence, HepG2 viability (AID 624349);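 further: 100% = mean of DMSO negative control wells on the same plate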
Details: P. berghei liver stage in HepG2, luciferase luminescence, concentration not given here; parasite load remaining: stronger effect = lower value; viability: measured here: HepG2 viability without parasites

Compound	viability [%]	parasite load remaining
CC(=O)O[C@H]1C(=O)[C@@]2(C)[C@H](O)C[C@@H]3OC[C@]3(OC(C)=O)[C@@H]2[C@@H](OC(=O)c2ccccc2)[C@@]2(O)C[C@@H](OC(=O)[C@@H](O)[C@H](NC(=O)c3ccccc3)c3ccccc3)C(C)=C1C2(C)C	89.6	172% (inactive)
CC(=O)NC1[C@@H](O)OC(CO)[C@@H](O)[C@H]1O[C@H](C)C(=O)O (stereo not given in full)	76.2	82.1% (inactive)
CN=C(NC#N)NCCSCC1N=CN=C1C (stereo not given)	88.8	100% (inactive)
Cc1c(C)c2c(c(C)c1O)CC[C@](C)(CCC[C@@H](C)CCC[C@@H](C)CCCC(C)C)O2	78.5	52.8% (inactive)
CN(C)CC/C=C1/c2ccccc2CSc2ccccc21	76.6	68.1% (inactive)
C=CC1=C(C(=O)O)N2C(=O)[C@@H](NC(=O)/C(=N/OCC(=O)O)c3csc(N)n3)[C@H]2SC1 (stereo in doubt)	73.2	92.8% (inactive)
Nc1c2ccccc2nc2c(O)cccc12	77.4	80.8% (inactive)
CCOC(=O)[C@@H](CCc1ccccc1)NC(C)C(=O)N1CCC[C@@H]1C(=O)O (stereo not given in full)	91.7	94.8% (inactive)
CN1[C@@H]2CC[C@H]1CC(OC(=O)[C@@H](CO)c1ccccc1)C2 (stereo not given in full)	89	111% (inactive)
O=C1O[C@H](C(O)CO)[C@H](O)C1O (stereo not given in full)	76.1	68.2% (inactive)
C=C1CC[C@@H](O)C/C1=C/C=C1\CCC[C@]2(C)[C@@H]([C@H](C)CCCC(C)C)CC[C@@H]12	76	79.3% (inactive)
CCCCCCOC(=O)[C@]1(O)C[C@@H]2O[C@@]1(C)n1c3ccccc3c3c4c(c5c6ccccc6n2c5c31)C(=O)NC4	93.7	55.7% (inactive)
Cc1cc(Nc2nc(-c3ccccc3)nc3ccccc23)n[nH]1	117	33.3% (inactive)
COC(=O)C1=CO[C@@H](C)[C@@H]2CN3CCc4c([nH]c5ccccc45)C3C[C@H]12 (stereo not given in full)	77.2	62.4% (inactive)
CCN(CC)C(=O)c1ccc(Nc2nc(OCC3CCCCC3)c3[nH]cnc3n2)cc1	89.4	41.1% (inactive)
CC(=O)NC(CC(=O)O)C(=O)O (stereo not given)	77	89% (inactive)
COc1cc(OC)c2c(c1Cl)O[C@]1(C2=O)C(OC)CC(=O)C[C@H]1C (stereo not given in full)	93.9	83.9% (inactive)
CC(C)(CO)[C@H](O)C(=O)NCCC(=O)O	77.3	85.1% (inactive)
C[C@]12CCC(=O)C[C@H]1CC(=O)[C@@H]1[C@@H]2CC(=O)[C@]2(C)CCC[C@@H]12 (tested in a mixture with another compound)	86.8	107% (inactive)
CC(=O)O/N=C1\C(c2c(O)[nH]c3cc(Br)ccc23)=Nc2ccccc21	97.9	14.7% (inactive)

Compound	viability [%]	parasite load remaining
Nc1nc2ncc(CNc3ccc(C(=O)N[C@H](CCC(=O)O)C(=O)O)cc3)nc2c(=O)[nH]1	76.8	51.4% (inactive)
O=Nc1c(-c2c(O)[nH]c3ccc(I)cc23)[nH]c2ccccc12	156	33.7% (inactive)
O=c1[nH]c(=O)n([C@H]2CC(O)[C@@H](CO)O2)cc1I (stereo not given in full)	96.5	130% (inactive)
CC(C)(O/N=C(/C(=O)N[C@@H]1C(=O)N2C(C(=O)[O-])=C(C[n+]3ccccc3)CS[C@H]12)c1csc(N)n1)C(=O)O	82.6	88.2% (inactive)
C=C1CC[C@@H](O)C/C1=C/C=C1\CCC[C@]2(C)[C@@H]([C@H](C)/C=C/[C@@H](C)C(C)C)CC[C@@H]12	88.3	66.4% (inactive)
CC1Cc2ccccc2N1NC(=O)c1ccc(Cl)c(S(N)=O)c1 (stereo not given)	94.8	50.9% (inactive)
CC[C@H]1OC(=O)[C@H](C)[C@@H](O[C@H]2C[C@@](C)(OC)[C@@H](O)[C@H](C)O2)[C@H](C)[C@@H](O[C@H]2O[C@H](C)C[C@H](N(C)C)[C@H]2O)[C@](C)(O)C[C@@H](C)C(=O)[C@H](C)[C@@H](O)[C@]1(C)O	81.9	97.5% (inactive)
CC(C)CC(=O)NC(C(=O)N[C@H](C(=O)NC(CC(C)C)[C@@H](O)CC(=O)N[C@@H](C)C(=O)NC(CC(C)C)[C@@H](O)CC(=O)O)C(C)C)C(C)C (stereo not given in full)	80.5	67.7% (inactive)
C[C@H]1[C@H](C)CC[C@]2(C(=O)O)CC[C@]3(C)C(=CCC4[C@@]5(C)CC[C@H](O)C(C)(C)[C@@H]5CC[C@]43C)[C@H]12 (stereo not given in full)	92.7	107% (inactive)
C1CCN2C[C@H]3C[C@@H](CN4CCCC[C@@H]34)[C@H]2C1	72.2	73.9% (inactive)
CC[C@H]1CN2CCc3cc(OC)c(OC)cc3[C@@H]2C[C@@H]1CC1NCCc2cc(OC)c(OC)cc21 (stereo not given in full)	61.4	2.62% (inactive)
CN1CCC23c4ccccc4NC1C21CCN(C)C3Nc2ccccc21	76.7	79.4% (inactive)
O=C(N[C@H](CO)[C@@H](O)c1ccc([N+](=O)[O-])cc1)C(Cl)Cl	91.7	100% (inactive)
COC1CC(O[C@@H]2[C@H](C)[C@H](OC3OC(C)CC(N(C)C)C3OC(C)=O)[C@H](C)CC3(CO3)C(=O)[C@@H](C)C(OC(C)=O)[C@H](C)[C@H](C)OC(=O)[C@@H]2C)OC(C)C1OC(C)=O (stereo not given in full)	90.9	86.6% (inactive)
CS(=O)(=O)c1ccc(-c2nc(-c3ccc(F)cc3)c(-c3ccncc3)[nH]2)cc1	88.5	28.7% (inactive)
CCOC(=O)Oc1c(OC)cc(C(=O)OC2CC3CN4CCc5c([nH]c6cc(OC)ccc56)C4CC3C(C(=O)OC)C2OC)cc1OC (stereo not given)	77.6	55.8% (inactive)
NCC1OC(COC[C@@H]2C(O)[C@H](OC3C(O)C(N)CC(N)C3OC3OC(CN)C(O)C(O)C3N)O[C@@H]2CO)C(N)C(O)C1O (stereo not given in full)	89.7	91.3% (inactive)
CC(C)(CS)C(=O)N1CCC[C@@H]1C(=O)O	94.8	94.4% (inactive)
CC[C@@H]1OC(=O)[C@H](C)[C@H](O[C@H]2C[C@@](C)(OC)[C@@H](O)[C@H](C)O2)[C@@H](C)[C@@H](O[C@@H]2O[C@H](C)C[C@H](N(C)C)[C@H]2O)C(C)(O)C[C@@H](C)[C@@H]2NC(COCCOC)OC([C@H]2C)[C@]1(C)O (stereo not given in full)	77.5	84.5% (inactive)
Cc1cc2ncc(-c3ccccc3)nc2cc1C	74.4	40.3% (inactive)
